Screening data as filed in PubChem BioAssay.
JMJD2A Tudor inh: qHTS Assay for Inhibitors of JMJD2A-Tudor Domain. Lysine-specific demethylase 4A (Homo sapiens), O75164. AlphaScreen JMJD2A-Tudor / H3K4me3 peptide binding. Potency, µM (series often up to 114 µM), for inactives: at the top dose activity change, negative = inhibition, usual class: inhibitors. actives 4.4% (n = 390,000); further: on the % scale 0 is the no-effect control and ±100 the full control effect; nearly all actives have a fitted effect of over 50% in size
G9a block: qHTS Assay for Inhibitors of Histone Lysine Methyltransferase G9a; Potency, µM (doses to about 102 µM), without a hit: at the top dose activity, negative = inhibition, most hits filed as inhibitors; Histone-lysine N-methyltransferase EHMT2 (Homo sapiens), Q96KQ7; AID 504332, 2011; actives 8.8% (n = 350,000); G9a H3K9 monomethylation, AlphaScreen, 2 h; further: on the % scale 0 is the no-effect control and ±100 the full control effect; nearly all actives have a fitted effect of over 75% in size
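Chemiluminescent proximity detection of H3K9 monomethylation, read after 10 min bead incubation in the dark. Reaction: 20 nM G9a, 500 nM biotin-H3K9 peptide, 20 uM SAM cofactor, 2 h, room temperature, following 15 min enzyme-compound preincubation.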
VDR inh: Inhibitors of the vitamin D receptor (VDR): qHTS; VDR-SRC2-3 peptide fluorescence polarization, 2 h; Potency, µM, without a hit: max response, negative = inhibition, hits mostly inhibitors; Vitamin D3 receptor (Homo sapiens), P11473; AID 504847, 2011; actives 0.93% (n = 400,000); further: on the % scale 0 is the no-effect control and ±100 the full control effect
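Reagent solutions, kept cold and dark, are dispensed first; compounds are then pinned in at 23 nl, plates briefly spun, and incubated 2 h at ambient temperature. Inhibition of VDR–SRC2-3 peptide binding is read by fluorescence polarization.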
HP1b binding inh: HTS for Inhibitors of HP1-beta Chromodomain Interactions with Methylated Histone Tails. Potency, µM (top dose mostly 114 µM), for inactives: at the top dose activity change, negative = inhibition, usual class: inhibitors. Chromobox protein homolog 1 (Homo sapiens), P83916. AID 540317, 2011. actives 0.56% (n = 390,000). AlphaScreen HP1-beta / biotin-H3K9me3 peptide binding; further: nearly all actives have a fitted effect of over 70% in size
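AlphaScreen: HP1-beta (50 nM) preformed 30 min with biotin-H3(1-18)K9me3 peptide (50 nM) in PBS pH 7.4, 0.01% Tween-20. Compound added for 30 min at RT, then streptavidin donor/nickel chelate acceptor beads (10 ug/mL) for 30 min.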
BAZ2B block: qHTS Assay for Inhibitors of BAZ2B; AID 504333, 2011; AlphaScreen BAZ2B-H3K14Ac peptide displacement; Potency, µM (titrated, usually from 114 µM), for the others: at the top dose activity change, negative = inhibition, hits mostly inhibitors; Bromodomain adjacent to zinc finger domain protein 2B (Homo sapiens), Q9UIF8; actives 4.4% (n = 360,000); further: on the % scale 0 is the no-effect control and ±100 the full control effect; nearly all actives have a fitted effect of over 60% in size
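Multi-concentration screen (max 110 uM) measuring displacement of acetylated histone H3 peptide from BAZ2B by AlphaScreen, using 50 nM protein, 50 nM peptide and 10 ug/mL streptavidin donor plus Ni-chelate acceptor beads.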
PLK1 PBD block: qHTS for Inhibitors of PLK1-PDB (polo-like kinase 1 - polo-box domain): Primary Screen. Plk1 PBD binding of FITC phosphopeptide, fluorescence polarization. Potency, µM, inactives show max response, negative = inhibition, most hits filed as inhibitors. actives 2.8% (n = 360,000). Serine/threonine-protein kinase PLK1 (Homo sapiens), P53350; further: series mostly up to about 57 µM; on the % scale 0 is the no-effect control and ±100 the full control effect; nearly all actives have a fitted effect of over 65% in size
TbPYK inh: qHTS of Trypanosoma Brucei Inhibitors: Confirmatory Assay for Cherry-picked Compounds. shares compounds with PLK1 PBD block. recombinant TbPYK, Kinase-Glo ATP luminescence. Potency, µM (highest dose often 76.9 µM), without a hit: at the highest dose activity change, negative = inhibition, hits mostly inhibitors. actives 67% (n = 890); further: on the % scale 0 is the no-effect control and ±100 the full control effect; nearly all actives have a fitted effect of over 70% in size
TbPYK ADP-Glo: qHTS of Trypanosoma Brucei Inhibitors: Orthogonal Assay for Cherry-picked Compounds. recombinant TbPYK, ADP-Glo luminescence, 60 min. actives 62% (n = 890). shares compounds with PLK1 PBD block. Potency, µM (doses to about 76.9 µM), without a hit: at the top dose activity change, negative = inhibition, actives largely listed as inhibitors; further: on the % scale 0 is the no-effect control and ±100 the full control effect; nearly all actives have a fitted effect of over 75% in size
* hit, by the source's call; ? = inconclusive; . = no result shown; [ ] = dose if it differs, or a comment. A selection: hits, their analogues and other compounds. The true share with any hit is near 11%. The call rests on the fitted dose curve; in most records, active means well fitted curve in the direction sought with a large enough effect; inconclusive means small, poorly fitted or top-dose-only effect, or another doubt; inactive means no such curve, though single readings can be large; an effect the other way counts as inactive or inconclusive. Potency means the concentration at half of the fitted maximal effect.

SMILES	JMJD2A Tudor inh	G9a block	VDR inh	HP1b binding inh	BAZ2B block	PLK1 PBD block	TbPYK inh	TbPYK ADP-Glo
CCCCCn1c(=O)[nH]c2cc(C(=O)NCc3ccc(C)cc3)ccc2c1=O	-3%	1%[59 µM]	-18%	10%	-1%	.	.	.
CN(C)c1ccc(C(c2ccc(N(C)C)cc2)C(O)c2ccccc2)cc1 (stereo not drawn)	22µM*	.	22%	?	.	2%	2.8µM*	?
Cc1snc(SCC(=O)c2ccc([N+](=O)[O-])cc2)c1C#N	-11%[11.4 µM]	1.8µM*	?	?	14µM*	9.5µM*	18µM*	20µM*
Cc1cc(O)c(C(C)C)cc1C1(c2cc(C(C)C)c(O)cc2C)OC(=O)c2ccccc21	-30%	9%[12.7 µM]	-4%	19%	?	8%	.	.
O=C(NCCc1ccc(Cl)cc1Cl)c1cccnc1	-11%	-3%	4%	?	-4%	1%	.	.
CC(=O)OCCNc1cc(N2CCN(C)CC2)c2noc3c2c1C(=O)c1ccccc1-3	50µM*	?	?	-12%	40µM*	20%	10µM*	?
Cc1nc2sc(C(=O)O)c(N)c2c2c1COC(C)(C)C2	14µM*	3.2µM*	?	11%	7%	?	?	18µM*
CCC(=O)NC(=S)Nc1ccccc1C(=O)OC	-12%	?	-7%	19%	5%	-12%	.	.
O=C1S/C(=C\c2ccc(N3CCOCC3)o2)C(=O)N1Cc1c(F)cccc1Cl	?	?	?	22%	-36%	55%	18µM*	14µM*
O=C1S/C(=C\c2ccc(N3CCOCC3)o2)C(=O)N1c1ccccc1	-4%[11.4 µM]	5µM*	?	-9%	?	65%	?	?
COC(CNC(=S)Nc1ccc([N+](=O)[O-])cc1)OC	-11%	8%[59 µM]	2%	12%	-2%	-13%	.	.
O=C(O)C1=CC[C@@H](c2ccc(Cl)cc2)N(S(=O)(=O)c2ccc(Cl)cc2)[C@H]1c1ccc(F)cc1	-13%	?	-25%	35%	-3%	?	.	.
CN(C(=O)COC(=O)c1ccccc1SCC(=O)N1CCCC1)C1(C#N)CCCCC1	-13%	-9%[12.7 µM]	5%	34%	6%	-13%	.	.
O=C(O)/C=C/c1ccccc1	.	25%[59 µM]	10%	.	.	.	.	.
Cc1ccc(S(=O)(=O)NN=CC=CC=NNS(=O)(=O)c2ccc(C)cc2)cc1	.	.	.	.	.	?	32µM*	35µM*
Cc1ccc(Cl)cc1N1CCN(Cc2nnc(-c3ccc4c(c3)OCO4)o2)CC1	-15%	7%[59 µM]	-16%	26%	-12%	.	.	.
CCC/C=C1\CCCOC(C(=O)NCc2ccc(C)o2)(C(F)(F)F)C1 (stereo not drawn)	-10%	.	?	33%	.	.	.	.
COc1ccc(S(=O)(=O)N(C(C)=O)c2ccc3oc(=O)sc3c2)cc1	?	7.1µM*	79µM*	35%	-34%	-27%	?	16µM*
COc1ccccc1OCC(=O)Nc1ccccc1C(=O)NCc1ccco1	-17%	0%[59 µM]	5%	10%	1%	-7%	.	.
COc1cc(OC)c(OC)cc1CNCCSc1nnnn1-c1ccccc1	?	-27%[59 µM]	-6%	7%	?	.	.	.
CCOc1cc(/C=N\NC(=O)c2ccc(NC(=O)C(C)(C)C)cc2)ccc1OC(=O)c1ccc(OC)cc1	-15%	0%[59 µM]	39%	46%	-10%	-1%	.	.
N#CCCn1cc(/C=C2\NC(=S)N(c3ccccc3)C2=O)c(-c2ccc(-c3ccccc3)cc2)n1	-25%	14%[59 µM]	-7%	18%	-18%	-14%	.	.
COCCn1c(SCCN2CCOCC2)nc2c1c(=O)[nH]c(=O)n2C	-22%	11µM*	?	-16%	8%	12µM*	10µM*	14µM*
CC(Nc1ccc(N2CCOCC2)cc1)C(=O)N1c2ccccc2CC1C (stereo not drawn)	?	.	-11%	-12%	35µM*	0%	3.2µM*	7.1µM*
C=CCn1c(-c2ccc(Cl)cc2)cnc1SC(C)C(=O)NC(N)=O (stereo not drawn)	-25%	?	?	-10%	-34%	-5%	.	.
SMILES	JMJD2A Tudor inh	G9a block	VDR inh	HP1b binding inh	BAZ2B block	PLK1 PBD block	TbPYK inh	TbPYK ADP-Glo
CCC1(O)C(=O)OCc2c1cc1n(c2=O)Cc2cc3c(N)cccc3nc2-1 (stereo not drawn)	-6%	.	-11%	30%	.	5%	.	.
O=C(CNC(=O)c1ccccc1Cl)OCc1cc(=O)n2nc(C3CC3)sc2n1	-1%	9%[59 µM]	6%	51%	-17%	.	.	.
NS(=O)(=O)c1ccc(CCNC(=O)c2cncc(Br)c2)cc1	?	15%[59 µM]	?	?	9%	3µM*	4%	-2%
COc1cc(C=O)ccc1OC(=O)c1cccnc1	-8%	6%	17%	36%	-2%	-5%	.	.
COc1cc(/C=C/c2sc3ccccc3[n+]2CCCS(=O)(=O)[O-])ccc1O	-33%	11µM*	-16%	32µM*	45µM*	37%	16µM*	3%
COc1ccccc1C(=O)Nc1ccccc1C(=O)OCc1cc(=O)n2c(C)csc2n1	3%	37%[59 µM]	4%	43%	-3%	.	.	.
CC(C)(C)OC(=O)N1CCC(c2c(C(=O)N3CCN(c4ccccc4F)CC3)cnn2C(C)(C)C)CC1	-17%	-29%[59 µM]	-20%	19%	3%[57.1 µM]	.	.	.
O=C1OC(Nc2ccc3c(c2)OCO3)c2ccccc21 (stereo not drawn)	50µM*	?	-8%	?	40µM*	-15%	0.5µM*	13µM*
CCCCC(=O)N(Cc1ccc2c(c1)OCO2)Cc1nc2ccccc2c(=O)[nH]1	32µM*	-6%	?	-15%	-33%	6.7µM*	7%	2%
CC1CCCN(C(=O)c2nn(C)c3c2CSc2ccccc2-3)C1 (stereo not drawn)	?	.	-11%	15%	2%	?	7.9µM*	10µM*
CN1C(C)(C)CC(=NO)CC1(C)C	-8%	.	-21%	12%[57 µM]	.	-5%	.	.
